Screening data from PubChem BioAssay.
PrPC surface inh – reduces human prion protein on the cell surface | P04156 | cell surface PrPC, TR-FRET read-out | inhibition, % at 13.8 µM | 370,000 compounds, 0.43% hits; in the data active = inhibition above about 24%; note: 0% = median of the test wells and 100% = reference compound wells
BJeLR viability – BJeLR cell viability loss; BJeLR (HRASV12) viability, CellTiter-Glo ATP luminescence, 48 h; inhibition, % (no concentration beside the values); 300,000 compounds, 0.17% hits; AID 1554; in the data active = inhibition above about 50%
DUSP3 inh – blocks human VHR1 dual specificity phosphatase; P51452; recombinant VHR phosphatase, pNPP absorbance; inhibition, % at 13.3 µM; 290,000 compounds, 0.52% hits; AID 1654; in the data active = inhibition above about 50%
Target sequence (P51452 whole entry, looked up): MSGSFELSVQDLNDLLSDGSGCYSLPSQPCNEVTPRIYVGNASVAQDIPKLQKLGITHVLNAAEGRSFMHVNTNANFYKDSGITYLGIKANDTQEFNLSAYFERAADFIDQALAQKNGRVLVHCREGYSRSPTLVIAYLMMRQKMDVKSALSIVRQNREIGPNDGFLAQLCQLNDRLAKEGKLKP
PrP UTR inh – inhibition of PrP 5' UTR reporter expression; cell-based PrP 5' UTR mRNA reporter, plate reader; inhibition, % (test concentration not listed); 340,000 compounds, 0.35% hits; AID 488862; in the data active = inhibition above about 52%; note: 0 = median of the neutral control wells
PfHsp40 rescue – restores yeast growth despite PfHsp40 toxicity; S. cerevisiae expressing PfHsp40, growth rescue, ATP luminescence; growth rescue, % at 12.5 µM; 340,000 compounds, 0.68% hits; AID 504582; in the data active = growth rescue above about 28%, passing the limit was not always enough;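 note: yeast W303a lacking pdr1 and pdr3 grown in galactose medium; growth measured after three days at 30 °C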
MazF activator – increases E. coli MazEF RNase cleavage of RNA. FAM/BHQ RNA-DNA oligo cleavage fluorescence, 5 h. activation, % at 20 µM. 350,000 compounds, 0.32% hits. AID 504720; in the data active = activation above about 50%
Target sequence (P0AE70 whole entry, looked up): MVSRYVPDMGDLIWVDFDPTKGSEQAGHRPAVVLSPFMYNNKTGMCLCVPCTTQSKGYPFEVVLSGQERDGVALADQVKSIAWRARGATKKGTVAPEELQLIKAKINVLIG
Numbers without * were called inactive; x = no result shown. Sampled rows, rich in hits. Any-hit rate of the full collection: about 2.1%.

SMILES | PrPC surface inh | BJeLR viability | DUSP3 inh | PrP UTR inh | PfHsp40 rescue | MazF activator
CCNC(=S)NNC(=O)c1cc(-c2cccc(OCC)c2)nc2ccccc12 | -1 | 0 | 15 | -22 | 5 | -5
Cc1cc(C)nc(SCc2ccc(C(=O)N/N=C/c3ccc(C(=O)O)cc3)cc2)n1 | -7 | 3 | 20 | -7 | 0 | 5
COc1cc2c(cc1OC)CN(CC(=O)Nc1ccc(F)cc1)C(C(=O)O)C2 (stereo not drawn) | -8 | -5 | 2 | -14 | 35* | 7
COc1ccc2c(C)nc(Nc3nc(-c4ccccc4)cc(=O)[nH]3)nc2c1 | -2 | 58* | 8 | 18 | 0 | -69
CC(NC(=O)CN1C(=O)NC(c2ccccc2)(c2ccccc2)C1=O)c1cccs1 (stereo not drawn) | -2 | x | x | 6 | -2 | 0
Cc1cccc(C)c1OCc1cc(C(=O)N(C)Cc2nc3ccccc3[nH]2)no1 | 23 | -2 | 14 | -4 | 2 | 2
Cc1onc(-c2ccccc2Cl)c1C(=O)Nc1ccc2c(c1)OCO2 | 4 | -5 | 51* | -9 | 1 | 1
N#Cc1ccc(S(=O)(=O)N2CCCCC2c2cc(C(=O)NCc3cccnc3)no2)cc1 (stereo not drawn) | -2 | x | x | x | x | x
COc1ccc(C2NN=C(c3c[nH]c4ccccc34)C2O)cc1 (stereo not drawn) | 5 | -4 | -1 | -22 | 0 | 4
Cc1ccc(-n2c(COc3ccccc3)nnc2SCC(=O)Nc2ccccc2-c2ccccc2)cc1 | 0 | x | x | x | x | x
CCN(CC)S(=O)(=O)c1ccc(-c2nnc(SCc3nnc(-c4ccc(C)cc4)o3)n2CC)cc1 | 3 | 1 | 21 | -13 | 45* | 4
O=C(COC(=O)c1ccc([N+](=O)[O-])o1)Nc1ccc(F)cc1 | -26 | x | x | -13 | -2 | 10
CCc1sc(C(=O)Nc2ccccc2N2CCOCC2)cc1C | 0 | -1 | 6 | -22 | 107* | 0
Cc1ccc(-n2c(SCC(=O)Nc3cccc4ccccc34)nnc2-c2cccs2)cc1 | 4 | x | x | x | x | x
O=c1oc2ccccc2cc1-c1csc(Cc2nc(-c3ccc(Cl)cc3)cs2)n1 | -9 | 3 | -6 | -23 | 2 | -26
Cc1cc(NCCCn2ccnc2)n2nc(C)c(-c3ccccc3)c2n1 | -4 | 8 | -2 | -18 | 0 | -1
Cc1[nH]c(N=Nc2ccccc2)nc1N=Nc1ccccc1 | 1 | 5 | 9 | -23 | 80* | 19
Cc1cc(NC(=O)CSc2ccccn2)cc(NC(=O)CSc2ccccn2)c1 | 9 | -5 | 54* | -5 | 1 | 0
CC(C)C(=O)c1cc2c(cc1NC(=O)c1cccs1)OCCO2 | 1 | -3 | 53* | 7 | 4 | -9
C#CCOCCOCCOCCNc1nc(N2CCN(C(=O)CCCCCCCCCCNC(=O)Cn3cc(C[C@@H](C)O)nn3)CC2)nc(N2CCN(C(=O)CCCCCCCCCCNC(=O)[C@@H](CCC(=O)O)n3cc(CCCCCN)nn3)CC2)n1 | 3 | x | x | -17 | -1 | 63*
CC(=O)Nc1ccc(S(=O)(=O)NCc2ccc3[nH]c(C)cc3c2)cc1 | 5 | -4 | -2 | -6 | -1 | 2
Cc1nnc(SCC(=O)NC(=O)NC(C)(C)C)n1N | 0 | 1 | -9 | -16 | 52* | 3
COc1ccccc1CNC(=O)CCCc1cn(C)c2ccccc12 | -10 | -3 | 27 | 3 | 2 | -5
O=S(=O)(c1cccc(-c2nnc(SCc3nc4ccccc4s3)o2)c1)N1CCOCC1 | -5 | 1 | 12 | -62 | 46* | 5
CS(=O)(=O)N(CC(=O)N1CCN(Cc2ccccc2)CC1)c1cccc(Cl)c1 | 0 | 9 | 26 | -9 | 0 | -1
COc1ccc(N2CCN(S(=O)(=O)c3c(C(=O)N4CCOCC4)c(C)n(C)c3C)CC2)cc1 | 1 | -5 | 51* | -13 | 0 | 1
Cc1ccc(C)c(Nc2nc3c(S(=O)(=O)c4ccccc4)nnn3c3ccccc23)c1 | -7 | -2 | 3 | -11 | -1 | 135*
CN(C)c1cc(-c2ccc([N+](=O)[O-])cc2)oc(=O)c1Cl | -22 | 4 | -10 | -14 | -1 | 54*
COc1cccc(CNCc2ccc(OC)cc2OC)c1 | -2 | -8 | 56* | -13 | 0 | 13
CCSc1nnc(NC(=O)c2nc(-c3ccccc3)n(-c3ccccc3)n2)s1 | 1 | -3 | 4 | -8 | 126* | 0
